Values joined by “and” are separate entries in the source; they are usually repeats but may differ in a detail not shown here. Equal entries are not always repeated.
Assay: MDA-MB-436 breast carcinoma cell growth inhibition, synergistic combos for chromothripsis tumors, BGB or cisplatin combos (AID 1671458);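 also: cells exposed for 96 hours; 0% = vehicle DMSO and 100% = killing by high DMSO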
Conditions: MDA-MB-436 breast carcinoma growth inhibition, drug combinations; measured here: cisplatin combination; at 0.5 µM; stronger effect = higher value

SMILES | inhibition
COc1ccccc1S(=O)(=O)Nc1ccc2c(c1)CN(C)C(=O)N2 | -32.4%
Cc1cc(C#N)cc(C)c1Oc1nc(Nc2ccc(C#N)cc2)nc(N)c1Br | -43.6%
Nc1ncn(C2OC(CO)C(O)C2O)c(=O)n1 (stereo not drawn) | 0.452%
Cc1cc(C)c(Nc2ccnc(Nc3ccc(C#N)cc3)n2)c(C)c1 | -36.7%
COc1ccc(CC(N)C(=O)NC2C(CO)OC(n3cnc4c(N(C)C)ncnc43)C2O)cc1 (stereo not drawn) | 53% and 76.1%
O=c1ccn(C2OC(CO)C(O)C2O)c(=O)[nH]1 (stereo not drawn) | 12.2% and -58.5%
CC=C1NC(=O)C2CSSCCC=CC(CC(=O)NC(C(C)C)C(=O)N2)OC(=O)C(C(C)C)NC1=O (stereo not drawn) | 73.2% and 67.4%
CN(C)CC(=O)Nc1ccc2[nH]c(=O)c3ccccc3c2c1 | -8.29% and -33% and -6.83%
CC1OC(n2cc(F)c(=O)[nH]c2=O)C(O)C1O (stereo not drawn) | -54.4%
Nc1ccn(C2OC(CO)C(O)C2(F)F)c(=O)n1 (stereo not drawn) | 71.9% and 76.1% and 74.4%
Cc1cn(C2CC(N=[N+]=[N-])C(CO)O2)c(=O)[nH]c1=O (stereo not drawn) | -42.5% and -8.26%
CC(C=CC(=O)NO)=CC(C)C(=O)c1ccc(N(C)C)cc1 (stereo not drawn) | 54.4%
NC(=S)NN=Cc1ncccc1N | -34.4%
CC(C)(C#N)c1ccc(N2C(=O)OCc3cnc4ccc(-c5cnc6ccccc6c5)cc4c32)cc1 | -29.7%
CC1CN(c2c(F)c(N)c3c(=O)c(C(=O)O)cn(C4CC4)c3c2F)CC(C)N1 (stereo not drawn) | -22.6%
CCCCN(Cc1ccc(C(=O)NO)cc1)C(=O)Nc1ccccc1 | 0.872% and -0.512%
O=c1[nH]cnc2c1ncn2C1OC(CO)C(O)C1O (stereo not drawn) | -29.8% and -11.4%
Cc1cc(C=CC#N)cc(C)c1Nc1ccnc(Nc2ccc(C#N)cc2)n1 | -45.9%

Source: PubChem BioAssay
